31 targets from the supplement of paper PMC12819154, “High-throughput peptide-centric local stability assay extends protein–ligand identification to membrane proteins, tissues and bacteria” (Nature Structural & Molecular Biology, 2025) can be followed below.
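Note: lysate desalted by size exclusion to strip endogenous ATP, peptide intensities built from DIA-NN precursor signals, and peptides missing any value discarded before comparison.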

UniProt P0A7Y8, sequence (P0A7Y8 whole entry): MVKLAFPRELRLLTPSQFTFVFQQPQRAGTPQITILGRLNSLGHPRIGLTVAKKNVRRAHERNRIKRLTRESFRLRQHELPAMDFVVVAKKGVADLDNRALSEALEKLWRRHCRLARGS
UniProt P0AF96, sequence (P0AF96 whole entry): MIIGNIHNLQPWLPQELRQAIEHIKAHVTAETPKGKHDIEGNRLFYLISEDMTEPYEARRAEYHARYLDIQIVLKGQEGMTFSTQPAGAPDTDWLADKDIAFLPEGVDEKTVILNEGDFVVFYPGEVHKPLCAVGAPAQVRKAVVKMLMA
UniProt P77307, sequence (P77307 whole entry): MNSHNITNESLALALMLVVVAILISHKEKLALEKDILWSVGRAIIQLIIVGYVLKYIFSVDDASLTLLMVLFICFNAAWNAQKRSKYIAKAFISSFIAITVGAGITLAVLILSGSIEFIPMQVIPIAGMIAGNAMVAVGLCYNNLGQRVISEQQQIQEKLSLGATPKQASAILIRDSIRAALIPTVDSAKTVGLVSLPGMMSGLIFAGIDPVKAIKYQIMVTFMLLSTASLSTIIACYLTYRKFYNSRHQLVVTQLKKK
UniProt P39280, sequence (P39280 whole entry): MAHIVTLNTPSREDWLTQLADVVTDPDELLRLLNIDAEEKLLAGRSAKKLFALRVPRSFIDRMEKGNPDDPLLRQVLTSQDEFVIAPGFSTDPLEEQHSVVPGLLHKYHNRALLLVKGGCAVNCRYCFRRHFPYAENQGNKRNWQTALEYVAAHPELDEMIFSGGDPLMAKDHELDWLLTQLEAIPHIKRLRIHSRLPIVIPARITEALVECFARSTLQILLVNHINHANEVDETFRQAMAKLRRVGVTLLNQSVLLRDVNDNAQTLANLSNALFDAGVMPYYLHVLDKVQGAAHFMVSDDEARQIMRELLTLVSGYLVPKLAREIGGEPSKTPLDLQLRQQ
UniProt Q47147, sequence (Q47147 whole entry): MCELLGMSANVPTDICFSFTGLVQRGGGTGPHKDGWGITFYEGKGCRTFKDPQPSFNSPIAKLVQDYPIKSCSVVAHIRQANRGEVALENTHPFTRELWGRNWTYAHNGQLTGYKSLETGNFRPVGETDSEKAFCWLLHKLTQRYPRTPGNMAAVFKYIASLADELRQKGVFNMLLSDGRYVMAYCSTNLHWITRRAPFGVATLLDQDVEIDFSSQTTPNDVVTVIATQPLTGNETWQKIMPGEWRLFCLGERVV
UniProt P56579, sequence (P56579 whole entry): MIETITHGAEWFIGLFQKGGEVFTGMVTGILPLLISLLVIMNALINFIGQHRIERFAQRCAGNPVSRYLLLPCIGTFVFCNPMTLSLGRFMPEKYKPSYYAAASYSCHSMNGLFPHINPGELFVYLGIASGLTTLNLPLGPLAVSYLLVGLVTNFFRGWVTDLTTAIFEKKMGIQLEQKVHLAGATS
UniProt P30750, sequence (P30750 whole entry): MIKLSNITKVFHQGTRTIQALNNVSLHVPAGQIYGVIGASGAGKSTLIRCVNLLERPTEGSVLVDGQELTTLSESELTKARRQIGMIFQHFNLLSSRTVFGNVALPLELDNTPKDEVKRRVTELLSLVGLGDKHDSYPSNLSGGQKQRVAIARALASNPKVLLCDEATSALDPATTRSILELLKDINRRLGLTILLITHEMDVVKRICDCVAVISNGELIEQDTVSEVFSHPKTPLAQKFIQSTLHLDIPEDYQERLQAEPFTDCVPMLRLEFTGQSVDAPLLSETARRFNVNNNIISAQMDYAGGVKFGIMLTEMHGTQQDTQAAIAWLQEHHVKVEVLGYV
UniProt P0ACW4, sequence (P0ACW4 whole entry): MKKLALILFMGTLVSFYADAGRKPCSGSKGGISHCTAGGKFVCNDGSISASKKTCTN
UniProt P55734, sequence (P55734 whole entry): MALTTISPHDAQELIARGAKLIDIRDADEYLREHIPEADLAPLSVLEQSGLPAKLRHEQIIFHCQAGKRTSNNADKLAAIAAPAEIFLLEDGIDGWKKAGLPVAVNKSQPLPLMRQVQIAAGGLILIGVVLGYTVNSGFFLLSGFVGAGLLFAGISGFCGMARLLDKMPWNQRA
UniProt P75829, sequence (P75829 whole entry): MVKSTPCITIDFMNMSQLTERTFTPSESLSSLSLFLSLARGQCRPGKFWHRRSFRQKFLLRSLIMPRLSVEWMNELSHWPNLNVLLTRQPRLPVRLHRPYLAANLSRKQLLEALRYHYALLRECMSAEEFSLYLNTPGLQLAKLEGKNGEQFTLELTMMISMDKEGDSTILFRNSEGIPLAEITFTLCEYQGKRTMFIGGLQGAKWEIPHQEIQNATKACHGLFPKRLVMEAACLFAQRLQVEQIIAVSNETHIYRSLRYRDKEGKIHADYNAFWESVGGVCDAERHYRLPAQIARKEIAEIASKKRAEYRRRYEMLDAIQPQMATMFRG
UniProt P02919, sequence (P02919 whole entry): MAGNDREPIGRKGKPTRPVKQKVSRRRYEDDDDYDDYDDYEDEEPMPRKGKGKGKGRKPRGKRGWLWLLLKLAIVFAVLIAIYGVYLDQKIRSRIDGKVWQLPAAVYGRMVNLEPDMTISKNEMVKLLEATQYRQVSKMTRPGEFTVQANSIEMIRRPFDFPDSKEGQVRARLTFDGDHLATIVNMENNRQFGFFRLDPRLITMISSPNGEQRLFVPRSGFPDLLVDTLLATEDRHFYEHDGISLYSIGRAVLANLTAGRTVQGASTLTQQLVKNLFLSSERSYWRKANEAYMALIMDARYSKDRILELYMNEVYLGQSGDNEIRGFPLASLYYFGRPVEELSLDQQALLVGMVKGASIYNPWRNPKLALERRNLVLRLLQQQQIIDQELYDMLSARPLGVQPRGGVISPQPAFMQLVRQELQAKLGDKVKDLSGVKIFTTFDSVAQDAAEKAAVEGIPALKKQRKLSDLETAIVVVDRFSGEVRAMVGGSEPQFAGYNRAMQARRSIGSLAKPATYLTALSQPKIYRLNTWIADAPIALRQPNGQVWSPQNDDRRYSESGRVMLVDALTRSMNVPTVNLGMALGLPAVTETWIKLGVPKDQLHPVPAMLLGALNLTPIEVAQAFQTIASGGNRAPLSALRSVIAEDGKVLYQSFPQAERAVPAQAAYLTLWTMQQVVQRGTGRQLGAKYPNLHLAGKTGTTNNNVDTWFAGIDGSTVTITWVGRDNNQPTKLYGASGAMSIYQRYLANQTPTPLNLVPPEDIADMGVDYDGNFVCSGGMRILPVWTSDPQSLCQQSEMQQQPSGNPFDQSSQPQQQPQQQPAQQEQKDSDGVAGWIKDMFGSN
UniProt P21151, sequence (P21151 whole entry): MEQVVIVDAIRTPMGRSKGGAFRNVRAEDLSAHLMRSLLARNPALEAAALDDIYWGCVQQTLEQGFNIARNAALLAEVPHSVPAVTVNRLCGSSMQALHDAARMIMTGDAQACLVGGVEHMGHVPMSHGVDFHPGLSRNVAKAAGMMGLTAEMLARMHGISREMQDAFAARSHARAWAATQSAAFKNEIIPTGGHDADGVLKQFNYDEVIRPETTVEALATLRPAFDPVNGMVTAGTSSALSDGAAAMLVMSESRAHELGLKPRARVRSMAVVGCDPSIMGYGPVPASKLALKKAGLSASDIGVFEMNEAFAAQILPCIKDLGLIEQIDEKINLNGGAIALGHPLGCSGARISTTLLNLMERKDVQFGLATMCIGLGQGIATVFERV
UniProt P39399, sequence (P39399 whole entry): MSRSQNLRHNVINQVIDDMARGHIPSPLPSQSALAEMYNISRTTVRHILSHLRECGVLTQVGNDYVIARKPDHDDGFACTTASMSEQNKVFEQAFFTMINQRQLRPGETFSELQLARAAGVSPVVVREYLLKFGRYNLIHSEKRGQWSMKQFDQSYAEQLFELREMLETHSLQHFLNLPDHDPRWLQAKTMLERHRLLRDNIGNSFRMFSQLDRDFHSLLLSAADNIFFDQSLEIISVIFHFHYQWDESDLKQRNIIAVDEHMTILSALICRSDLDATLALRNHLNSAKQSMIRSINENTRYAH
UniProt P27830, sequence (P27830 whole entry): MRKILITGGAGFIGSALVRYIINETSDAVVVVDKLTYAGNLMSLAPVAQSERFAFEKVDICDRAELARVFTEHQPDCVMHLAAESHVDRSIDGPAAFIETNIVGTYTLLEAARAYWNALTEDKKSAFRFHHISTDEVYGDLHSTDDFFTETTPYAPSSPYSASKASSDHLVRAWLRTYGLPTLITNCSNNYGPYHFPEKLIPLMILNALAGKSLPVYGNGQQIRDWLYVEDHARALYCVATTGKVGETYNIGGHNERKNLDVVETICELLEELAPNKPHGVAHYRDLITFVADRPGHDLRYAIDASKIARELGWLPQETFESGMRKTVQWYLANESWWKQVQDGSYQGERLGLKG
UniProt P36771, sequence (P36771 whole entry): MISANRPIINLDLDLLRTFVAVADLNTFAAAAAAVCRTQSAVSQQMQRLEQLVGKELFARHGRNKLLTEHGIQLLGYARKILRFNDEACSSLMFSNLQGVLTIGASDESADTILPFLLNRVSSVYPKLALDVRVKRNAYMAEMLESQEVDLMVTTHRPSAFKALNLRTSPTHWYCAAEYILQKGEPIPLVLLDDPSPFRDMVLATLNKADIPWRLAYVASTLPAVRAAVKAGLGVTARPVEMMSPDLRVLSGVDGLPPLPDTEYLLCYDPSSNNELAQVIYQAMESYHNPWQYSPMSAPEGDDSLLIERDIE
UniProt P12282, sequence (P12282 whole entry): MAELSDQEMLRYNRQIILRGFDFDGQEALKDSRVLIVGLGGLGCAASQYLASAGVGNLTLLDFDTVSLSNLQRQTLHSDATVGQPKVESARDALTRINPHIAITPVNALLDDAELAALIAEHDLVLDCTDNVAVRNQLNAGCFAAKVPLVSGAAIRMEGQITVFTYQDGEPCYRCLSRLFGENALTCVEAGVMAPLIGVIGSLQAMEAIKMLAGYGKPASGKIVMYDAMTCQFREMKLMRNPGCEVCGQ
UniProt P0ACX3, sequence (P0ACX3 whole entry): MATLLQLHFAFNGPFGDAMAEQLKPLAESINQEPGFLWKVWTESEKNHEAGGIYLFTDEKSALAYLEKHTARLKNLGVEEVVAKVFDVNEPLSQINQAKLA

Compound in this assay: Nc1ncnc2c1ncn2[C@@H]1O[C@H](COP(=O)(O)OP(=O)(O)OP(=O)(O)O)[C@@H](O)[C@H]1O [adenosine 5'-triphosphate]
As to the kind of experiment: log2 fold change of tryptic peptide abundance, ligand vs vehicle (limited proteolysis) (log2 ratio); higher = more trypsin-susceptible (destabilized). Conditions: ligand concentration: 5 mM; sample: E. coli desalted lysate; replicate design: treated before aliquoting. The procedure:
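HT-PELSA: desalted E. coli K-12 BW25113 lysate (with 12 mM MgCl2) incubated with 5 mM ATP (pH 7) or water for 30 min at 25 C, then a 4 min trypsin pulse at 22 C. Peptides were quantified by DIA-MS (4 replicates). Value is the peptide log2 fold change (treated/control); negative = stabilized. Scale: negative = ligand-stabilized region.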
For the target “UniProt P75785 (peptide sequence: SLGLTLNR, peptide start residue: 266)”, the log2 fold change is -0.884.

On to “UniProt P08839 (peptide sequence: TSHTSIMAR, peptide start residue: 187)”, for which the log2 fold change turned out to be 0.443.

“UniProt Q46889 (peptide sequence: LQQEGYR, peptide start residue: 188)”: the log2 fold change was -0.564.

“UniProt P39280 (peptide sequence: IHSRLPIVIPAR, peptide start residue: 193)”: the log2 fold change was 1.51.

Take “UniProt P12282 (peptide sequence: QTLHSDATVGQPK, peptide start residue: 74)”: the log2 fold change was -1.54.

For “UniProt P0ACW4 (peptide sequence: GGISHCTAGGK, peptide start residue: 30)”, the log2 fold change is -0.911.

Consider “UniProt P02919 (peptide sequence: SIGSLAK, peptide start residue: 507)”, for which the log2 fold change is 0.413.

Take “UniProt P27830 (peptide sequence: ASSDHLVR, peptide start residue: 172)”: the log2 fold change is -0.668.

Turning to “UniProt P55734 (peptide sequence: LRHEQIIFHCQAGKR, peptide start residue: 55)”, the log2 fold change came to 0.948.

“UniProt P77689 (peptide sequence: INSLAMPVKNEVCDTR, peptide start residue: 270)”: the log2 fold change was found to be 1.09.

As for “UniProt P76403 (peptide sequence: SFYYCARTAQVYRK, peptide start residue: 294)”, the log2 fold change is -0.632.

For the target “UniProt P06710 (peptide sequence: HQLEHILNEEHIAHEPR, peptide start residue: 185)”, the log2 fold change is -1.86.

Take “UniProt P36879 (peptide sequence: TYPGGVQALR, peptide start residue: 13)”: the log2 fold change was -3.15.

As for “UniProt P39399 (peptide sequence: AAGVSPVVVR, peptide start residue: 118)”, the log2 fold change is 0.3.

In the case of “UniProt P77265 (peptide sequence: QHPEFYLR, peptide start residue: 103)”, the log2 fold change was -0.556.

Turning to “UniProt P38035 (peptide sequence: APILLNGPTGAGK, peptide start residue: 209)”, the log2 fold change is -1.38.

As to “UniProt P36771 (peptide sequence: AGLGVTARPVEMMSPDLR, peptide start residue: 231)”, the log2 fold change came to 0.543.

Regarding “UniProt P25888 (peptide sequence: DLMASAQTGTGK, peptide start residue: 40)”, the log2 fold change was -1.66.

For “UniProt P0AEC3 (peptide sequence: FTQQGQVTVR, peptide start residue: 413)”, the log2 fold change is -2.53.

For “UniProt P0AF96 (peptide sequence: AHVTAETPK, peptide start residue: 26)”, the log2 fold change was -0.321.

For the target “UniProt P30750 (peptide sequence: TVFGNVALPLELDNTPKDEVKR, peptide start residue: 98)”, the log2 fold change came out at 0.668.

Consider “UniProt Q47147 (peptide sequence: QANRGEVALENTHPFTR, peptide start residue: 80)”, for which the log2 fold change was determined as 0.755.

Regarding “UniProt P75829 (peptide sequence: EIAEIASK, peptide start residue: 298)”, the log2 fold change was -0.281.

As for “UniProt P24203 (peptide sequence: ILLTKTDVAGEAEKLHER, peptide start residue: 155)”, the log2 fold change is 1.26.

“UniProt P0A7Y8 (peptide sequence: KGVADLDNR, peptide start residue: 91)”: the log2 fold change stood at 0.915.

Regarding “UniProt P27238 (peptide sequence: NKMTTEELAECLGVAK, peptide start residue: 6)”, the log2 fold change was 0.577.

Take “UniProt P77307 (peptide sequence: HQLVVTQLK, peptide start residue: 249)”: the log2 fold change is -0.533.

For the target “UniProt P21151 (peptide sequence: ISTTLLNLMERK, peptide start residue: 352)”, the log2 fold change was found to be 0.834.

On to “UniProt P56579 (peptide sequence: MGIQLEQK, peptide start residue: 172)”, for which the log2 fold change came out at 0.509.

As to “UniProt P37766 (peptide sequence: AIAPDIAFIR, peptide start residue: 178)”, the log2 fold change was -0.633.

As for “UniProt P0ACX3 (peptide sequence: NLGVEEVVAK, peptide start residue: 75)”, the log2 fold change amounted to 0.583.
